Assay results as given in ChEMBL document CHEMBL3433997, “St. Jude Leishmania screening dataset” (2016).

How the values were obtained:
Assay type in all cases: functional
[1] = target: Solute carrier family 2, facilitated glucose transporter member 1 (Homo sapiens) (UniProt P11166); experiment: ST_JUDE_LEISH: Cytotoxicity at 2uM final concentration against transgenic Leishmania Mexicana promastigotes LmGLUT1 that are glucose transport deficient and complemented with the human glucose transporter GLUT1. Activity is measured by DNA content using SYBR green in vitro
Chain of Solute carrier family 2, facilitated glucose transporter member 1 (Homo sapiens) (P11166 whole entry): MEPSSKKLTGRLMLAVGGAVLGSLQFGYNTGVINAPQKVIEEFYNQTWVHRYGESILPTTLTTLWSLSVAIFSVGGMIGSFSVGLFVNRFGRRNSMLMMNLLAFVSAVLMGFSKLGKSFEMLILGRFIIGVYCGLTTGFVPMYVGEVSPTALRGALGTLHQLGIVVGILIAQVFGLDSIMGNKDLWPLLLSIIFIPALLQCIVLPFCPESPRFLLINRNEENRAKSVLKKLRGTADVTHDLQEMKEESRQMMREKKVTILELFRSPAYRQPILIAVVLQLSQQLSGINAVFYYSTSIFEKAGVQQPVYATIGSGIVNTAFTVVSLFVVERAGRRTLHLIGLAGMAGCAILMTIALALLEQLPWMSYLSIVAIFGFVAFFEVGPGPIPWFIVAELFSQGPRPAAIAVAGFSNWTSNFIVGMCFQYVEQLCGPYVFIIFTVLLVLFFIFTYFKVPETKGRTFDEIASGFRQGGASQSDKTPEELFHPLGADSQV

[2] = target: Hexose transporter 1 (Plasmodium falciparum) (UniProt O97467); experiment: ST_JUDE_LEISH: Cytotoxicity at 2uM final concentration against transgenic Leishmania Mexicana promastigotes LmPfHT that are glucose transport deficient and complemented with the Plasmodium falciparum hexose transporter. Activity is measured by DNA content using SYBR green in vitro
[3] = target: Glucose transporter (Leishmania mexicana) (UniProt O61059); experiment: ST_JUDE_LEISH: Cytotoxicity at 2uM final concentration against transgenic Leishmania Mexicana promastigotes LmGT2 that are glucose transport deficient and complemented with the L. Mexicana glucose transporter 2. Activity is measured by DNA content using SYBR green in vitro

SMILES	inhibition [1] [%]	inhibition [2] [%]	inhibition [3] [%]
CCc1cn2c3c(cc(C(=O)N[C@@H](Cc4ccccc4)[C@H](O)CNCc4ccccc4C)cc13)N(C)S(=O)(=O)CC2	3.43	2.3	1.96
O=C(/C=C/c1ccc(Cl)c(Cl)c1)NCCCCCCN1CCCN(C(=O)Nc2cccc(C(F)(F)F)c2)CC1	5.59	4.35	0.59
Cc1ccc(CNC(=O)c2cc3c(=O)n4cccc(C)c4nc3n(CCN3CCOCC3)c2=N)cc1	-0.35	1	1.48
Cc1c(C)c2c(c(C)c1O)CC[C@](C)(C(=O)N1CCC(CCN3CCC(c4c[nH]c5ccccc45)CC3)CC1)O2	0.17	-1.76	-0.6
CC(C)Sc1nncc(-c2cnnc(SC(C)C)n2)n1	-0.53	-0.11	0.07
O=C(N[C@H]1CCN(Cc2ccc(OCCCN3CCCCC3)cc2)C1)c1ccc(Cl)c(Cl)c1	2.14	3.98	3.42
CC(C)CCNCC(O)Cn1c2ccc(Cl)cc2c2cc(Cl)ccc21 (stereo unspecified)	0.18	0.29	0.33
O=C(/C=C/c1ccc(Cl)c(Cl)c1)NCCCCCCN1CCCN(C(=O)Nc2ccc(F)c(Cl)c2)CC1	3.61	2.44	2.6
Oc1ccc2ccccc2c1CNCCC1CCCCC1	0.07	0.52	1.73
CCC(CSC1CCCCC1)N(C)CCN(C)C(CC)CSC1CCCCC1 (stereo unspecified)	7.39	36.7	4.54
CC(NC(=O)c1ccc(O)c(-c2ccc(Cl)c(Cl)c2)c1)C(=O)NCCN1CCCCC1 (stereo unspecified)	-0.39	1.71	0.47
O=C(O[C@H]1CN[C@H](C#Cc2cc3ncnc(Nc4ccc5c(ccn5S(=O)(=O)c5cccs5)c4)c3s2)C1)N1CCOCC1	9.76	13.6	10.6
